High-throughput results deposited in PubChem BioAssay by National Center for Advancing Translational Sciences (NCATS).
Rows were chosen to be rich in hits. Some 8.8% of all compounds tested hit in one or more screens of this group.
KB-3-1 tox = KB-3-1 parental cell cytotoxicity; KB-3-1 viability, CellTiter-Glo ATP luminescence, 72 h; Potency, µM (top dose mostly 46.1 µM), hits mostly cytotoxic; 1.4% of 400,000 active; further: potency means the concentration at half of the fitted maximal effect; nearly all actives have a fitted effect of over 60% in size
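Cytotoxicity in the drug-sensitive parental line KB-3-1 was scored as loss of CellTiter-Glo luminescence following 72 h incubation with compound. Values come from curve fitting of normalized concentration-response data.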
KB-V1 MDR tox = KB-V1 MDR subline cytotoxicity; Potency, µM (doses to about 46.1 µM), hits mostly cytotoxic; 3.4% of 400,000 active; KB-V1 MDR cells viability, CellTiter-Glo, 72 h; further: potency means the concentration at half of the fitted maximal effect; nearly all actives have a fitted effect of over 60% in size
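Potencies derive from concentration-effect curves fitted to normalized luminescence (CellTiter-Glo) of KB-V1 cells treated for 72 h at 37 degrees C in phenol-red-free DMEM containing 10% FBS.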
HT1080NT lethal = kills 2HG-producing HT-1080-NT fibrosarcoma cells; HT-1080-NT fibrosarcoma viability, CellTiter-Glo ATP luminescence, 48 h; Potency, µM (doses to about 46.1 µM), without a hit: at the top dose activity, negative = less viability, usual class: cytotoxic; 1.6% of 360,000 active; AID 686970;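 further: NT is the 2HG producing partner of a matched IDH1 knockdown line; potency means the concentration at half of the fitted maximal effect; 0% = DMSO-treated cells and -100% = media-only wells without cells; nearly all actives have a fitted effect of over 55% in size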
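Viability of the 2HG-overproducing fibrosarcoma line after 48 hours of compound exposure at 37 degrees C was determined by luminescence with CellTiter-Glo, and concentration-effect curves were then fitted and categorized.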
IL-1B inflam inh = inhibitors of inflammasome signaling (IL-1 beta secretion); THP-1 LPS/ATP IL-1B secretion, AlphaLISA, 16 h; active compounds read low; activity change, % at 57.5 µM; 4.7% of 360,000 active; in the data active means activity change below about -50%; inconclusive means mostly about -30% to -49%
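THP-1 cells pretreated 1 hr with compounds (up to 57.5 uM final), then stimulated with LPS (250 ng/mL final) plus ATP (1.25 mM final); secreted IL-1B measured by AlphaLISA after 16 hr, decreased signal indicating inhibition.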
HT1080 IDH1KD tx = HT-1080 IDH1 knockdown cell toxicity (counter line). HT-1080 IDH1 knockdown viability, ATP luminescence, 48 h. Potency, µM (doses to about 46.1 µM), for inactives: top-dose activity, negative = toxicity, actives largely listed as cytotoxic. 2% of 360,000 active. AID 686971;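 further: potency means the concentration at half of the fitted maximal effect; 0% = DMSO wells and -100% = cell-free medium wells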
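CellTiter-Glo luminescence after 48 h compound exposure at 37 degrees C of IDH1-knockdown HT-1080 cells in 5% FBS RPMI. %Activity scaled between DMSO wells and cell-free media wells, with curves fitted and assigned curve classes.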
Active calls of the source: *; i = inactive; u = inconclusive; x = no result given. Unless noted, the call rests on the fitted dose curve; in most records, active means well fitted curve in the direction sought with a large enough effect; inconclusive means small, poorly fitted or top-dose-only effect, or another doubt; inactive means no such curve, though single readings can be large; an effect the other way counts as inactive or inconclusive. Unless noted, on the % scale 0 is the no-effect control and ±100 the full control effect.

SMILES	KB-3-1 tox	KB-V1 MDR tox	HT1080NT lethal	IL-1B inflam inh	HT1080 IDH1KD tx
COc1ccc(NC(=O)C(NS(=O)(=O)c2cccc3nsnc23)c2ccccc2)cc1 (configuration not stated)	i	i	x	x	x
N#Cc1cccc(NC(=O)C2CCN(c3ncccn3)CC2)c1	i	i	x	x	x
COc1ccc(N(CC(=O)Nc2cccc(C)c2)S(=O)(=O)c2c(C)n[nH]c2C)cc1	i	u	2%	-9	6%
O=C(Nc1cccc(-c2cn3ccccc3n2)c1)C1CC1	u	18µM*	-3%	20	11%
O=C1C2CC=CCC2C(=O)N1Nc1ccccc1 (configuration not stated)	i	i	21µM*	12	u
O=C(O)c1ccc(Nc2nc(-c3cc4ccccc4oc3=O)cs2)cc1O	i	i	-10%	0	-10%
Cc1cc(OCC(=O)Nc2cc(S(=O)(=O)N3CCOCC3)ccc2N2CCCC2)ccc1C(C)C	i	7.3µM*	8%	u	1%
CN1CCN(c2oc(-c3cccs3)nc2S(=O)(=O)c2ccccc2)CC1	i	13µM*	0%	-13	-10%
O=C1S/C(=C/c2ccccc2F)C(=O)N1CCN=C1NS(=O)(=O)c2ccccc21	i	i	-3%	-97*	-8%
COc1ccccc1CCNC(=O)Cc1c(C)c2ccc(O)cc2oc1=O	i	i	x	x	x
Cn1c(SCc2ccccc2)nnc1-c1cccs1	i	i	21%	u	24%
O=C(c1cc(C2CC2)nn1-c1ccccc1)N1CCN(c2ccc(O)cc2)CC1	i	u	0%	-13	-16%
Cn1c(=N)n(CC(=O)c2ccccc2)c2ccccc21	i	i	-6%	-4	-17%
COc1ccc(-n2cc(-c3ccccc3)c3c(NCCCN4CCOCC4)ncnc32)cc1	i	i	21µM*	-16	18µM*
COc1cc(/C=C(\CC(=O)O)c2nc3ccccc3s2)cc(OC)c1O	i	i	-22%	35	-16%
CCOc1ccc(C2C(C(=O)c3cccs3)=C(O)C(=O)N2CCN2CCOCC2)cc1 (configuration not stated)	i	i	-1%	9	16%
COc1ccccc1N(CC(=O)Nc1ccccc1F)S(C)(=O)=O	i	i	x	x	x
CCOC(=O)Cn1nc(C)c(NC(=O)c2ccc(Cl)c([N+](=O)[O-])c2)c1C	i	i	-15%	-85*	-14%
O=c1[nH]c2cc3ccccc3cc2nc1-c1nnnn1C1CCCC1	5.8µM*	i	u	0	16µM*
CCOC(=O)C1CCN(S(=O)(=O)c2ccc3c4c(cccc24)C(=O)N3CC)CC1	i	i	-8%	39	-7%
CCC(C)(C)n1nnnc1C(c1cc2cc(C)cc(C)c2[nH]c1=O)N1CCCC1 (configuration not stated)	i	i	-2%	-51*	-17%
COc1ccc(O)c(/C=N/NC(=S)NCCc2ccccc2)c1	u	u	15µM*	-97*	u
CCOc1ccc2nc(NC(=O)CSc3nc4c(c(=O)n(C)c(=O)n4C)n3C(C)C)sc2c1	u	3.7µM*	-7%	8	4%
CCC(CCNC(=O)c1ccccc1)(CCNC(=O)c1ccccc1)[N+](=O)[O-]	i	21µM*	6%	-15	9%
CCCCCCCCN1C(=O)[C@H](CC(=O)N2CCN(C(=O)C3CC3)CC2)C[C@@]2(C(=O)OCC)CCCC=C12	i	i	u	-66*	u
CC1CCN(C(=O)C2CCN(C(=O)c3cc4sccc4n3Cc3ccc(F)cc3)CC2)CC1	i	i	u	-16	u
CCOc1ccc(CCN2C(=O)C(=O)N([C@@H](Cc3ccc(O)cc3)CN3CCC[C@H]3CN3C(=O)C(=O)NC[C@@H]3Cc3ccccc3)C[C@@H]2Cc2ccc(O)cc2)cc1	i	i	-11%	-52*	-20%
Cn1c(/C=N/Nc2nc3ccccc3[nH]2)nc2ccccc21	u	i	-30%	8	u
Cc1nc(-c2ccc(S(=O)(=O)N(Cc3ccccc3)C(C)C)cc2)co1	i	i	x	x	x
Cc1ccc(NCc2cccc(B(O)O)c2)cc1	i	i	-2%	-95*	-16%
